Seven compounds from PubChem BioAssay (Tox21) can be followed below.

Several values for one entry are separate records, joined by “and”; a condition that tells them apart may be missing. Identical values can stand only once. Values without a mark were called inactive. Records with an inconclusive call do not appear. Activity calls are given as the source filed them. Unless noted, calls come from the whole dose curve; as a rule, active = well fitted curve in the direction sought with a large enough effect in the repeat runs; inconclusive = weak or mixed curves; inactive = no such curve, though single readings can be large; an effect the other way counts as inactive or inconclusive.

Test [1] can be described thus: A CellTox Green Cytotoxicity Assay to monitor cytotoxicity in HEK293 cells - 32 hour (AID 1224881). Note: nearly all actives have a fitted effect of over 40% in size. In a few lines: (§1)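 Cells (HEK293, 600/well) and dye reagent are dispensed together. After 5 h at 37 C, 23 nL compound is pinned in. Plates stay at 37 C for 40 h with fluorescence read at 0h, 8h, 16h, 24h, 32h and 40h.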
The nature of test [2]: A CellTox Green Cytotoxicity Assay to monitor cytotoxicity in HepG2 cells - 0 hour (AID 1224882). Note: nearly all actives have a fitted effect of over 35% in size. In a few lines:
(§2)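 Cells and non-lytic dye reagent are dispensed together (600 HepG2 cells/well) and incubated 5 h before DMSO compound transfer. Kinetic fluorescence is then recorded in the same wells during 40 h at 37 C.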

Test [3] is described as follows: A CellTox Green Cytotoxicity Assay to monitor cytotoxicity in HepG2 cells - 32 hour (AID 1224883). Note: nearly all actives have a fitted effect of over 50% in size. The essentials: as §2
Test [4] can be described thus: A CellTox Green Cytotoxicity Assay to monitor cytotoxicity in HEK293 cells - 8 hour (AID 1224884). Note: nearly all actives have a fitted effect of over 35% in size. The essentials:
as §1

Test [5] in a line: qHTS RealTime-Glo MT Cell Viability Assay in HepG2 cells - 16 hour (AID 1224885). Note: nearly all actives have a fitted effect of over 50% in size. The essentials:
(§3)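 HepG2 cells were seeded at 600 cells/well together with NanoLuc luciferase and a cell-permeant prosubstrate, preincubated 5 h at 37 C/5% CO2, then pin-dosed with compounds in DMSO. Nonlytic luminescence from viable cells was read at each time point.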

The nature of test [6]: qHTS RealTime-Glo MT Cell Viability Assay in HEK293 cells - 24 hour (AID 1224886). For activity change, negative = cytotoxicity: top concentration of the series differs between compounds. Note: nearly all actives have a fitted effect of over 50% in size. Note: potency is the fitted concentration of half-maximal effect. In a few lines: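 HEK293 cells were seeded at 600 cells/well together with NanoLuc luciferase and cell-permeant prosubstrate, preincubated 5 h at 37 C/5% CO2, then given compound in DMSO by pintool. Luminescence from viable-cell prosubstrate reduction was read repeatedly over 40 h.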
(qHTS replaces the single test concentration by a dilution series.)

Test [7] can be described thus: qHTS RealTime-Glo MT Cell Viability Assay in HEK293 cells - 8 hour (AID 1224887). For activity change, negative = cytotoxicity: top concentration of the series differs between compounds. Note: nearly all actives have a fitted effect of over 50% in size. Note: potency is the fitted concentration of half-maximal effect. The essentials: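 Real-time viability in HEK293: signal arises when living cells convert a prosubstrate for NanoLuc in the medium, so luminescence tracks viable cell number. Compound (23 nL, DMSO) added 5 h post-seeding; kinetic reads at 0–40 h, 37 C.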
Test [8] in a line: qHTS RealTime-Glo MT Cell Viability Assay in HepG2 cells - 0 hour (AID 1224889). Note: nearly all actives have a fitted effect of over 50% in size. The essentials: as §3
A short description of test [9]: A CellTox Green Cytotoxicity Assay to monitor cytotoxicity in HepG2 cells - 8 hour (AID 1224890). Note: nearly all actives have a fitted effect of over 45% in size. In a few lines: as §2
Test [10] can be described thus: qHTS assay to identify small molecule antagonists of the estrogen receptor alpha (ER-alpha) signaling pathway using the BG1 cell line in the presence of 0.1 nM 17-beta-estradiol - cell viability counter screen (AID 1259241). Note: nearly all actives have a fitted effect of over 40% in size. In a few lines:
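VM7Luc4E2 cells (endogenous full-length ER-alpha, 4xERE-luciferase), cultured 5 days in charcoal-stripped serum, exposed to compounds with 0.1 nM 17beta-estradiol (final) for 22 hr at 37C. Viability read in same wells as live-cell protease fluorescence after 30 min.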

Test [11] in a line: qHTS assay to identify small molecule antagonists of the androgen receptor (AR) signaling pathway using the MDA cell line in the presence of 0.5 nM R1881 - cell viability counter screen (AID 1259242). Note: nearly all actives have a fitted effect of over 45% in size. In a few lines:
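Steps: plate MDA-kb2 cells, rest 5 hr at 37C without CO2; pin in compounds in DMSO; add R1881 to 0.5 nM final; incubate 16 hr; add CellTiter-Fluor, 30 min; read fluorescence.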

The target in test [12] is Estrogen receptor (Homo sapiens) (UniProt P03372). Kind of test: qHTS assay to identify small molecule antagonists of the estrogen receptor alpha (ER-alpha) signaling pathway using the BG1 cell line in the presence of 0.1 nM 17-beta-estradiol (AID 1259244). Note: nearly all actives have a fitted effect of over 50% in size. In a few lines:
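Antagonist mode: compounds in DMSO are pinned onto VM7Luc4E2 reporter cells, 0.1 nM final 17beta-estradiol is added, and after 22 h at 37C luciferase luminescence is measured with ONE-Glo.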

Test [13] is described as follows: qHTS assay to identify small molecule HDAC inhibitors (AID 1259364).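 Note: wild-type HCT-116 cells with endogenous class I/II HDAC activity; top concentration of the series differs between compounds; nearly all actives have a fitted effect of over 45% in size.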 The essentials: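 Cells (HCT-116, wild type) are seeded at 1,500 per well, incubated overnight, treated with compound in DMSO for 2 hr, then developed with HDAC-Glo I/II reagent for 30 min at room temperature.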
Test [14] can be described thus: qHTS assay to identify small molecule agonists of the sonic hedgehog signaling (Shh) pathway - cell viability counter screen (AID 1259366). Note: nearly all actives have a fitted effect of over 50% in size. Note: potency is the fitted concentration of half-maximal effect. The essentials: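 NIH/3T3-derived Gli1-Luc reporter cells, 2,000 per well, received compound after 4 h and were treated about 23 h at 37C. Viability measured in the same wells by CellTiter-Fluor fluorescence after 1 h.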
Test [15] in a line: qHTS assay to identify small molecule antagonists of the sonic hedgehog signaling (Shh) pathway - cell viability counter screen (AID 1259367). Note: nearly all actives have a fitted effect of over 55% in size. Note: potency is the fitted concentration of half-maximal effect. The essentials: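 Cytotoxicity was assessed in parallel with Shh reporter activity by measuring live-cell protease fluorescence (CellTiter-Fluor) in NIH/3T3 cells stably carrying Gli1-Luc, treated with compound under conditioned medium stimulation for 23 hr plus 1 hr reagent incubation.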

Test [16] in a line: qHTS assay to identify small molecule agonists of the sonic hedgehog signaling (Shh) pathway (AID 1259368; calls by dose curve;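 note: NIH/3T3-derived 3T3Gli1-Luc cells carrying a stable Gli1-driven firefly luciferase reporter; series mostly up to about 92 µM; nearly all actives have a fitted effect of over 15% in size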). The essentials: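 Cells of a mouse NIH/3T3 clone stably expressing luciferase under the Gli1 transcriptional response element are exposed to test chemicals for 24 hr at 37 C. Pathway activation is detected as a rise in luminescence.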
Test [17] can be described thus: A CellTox Green Cytotoxicity Assay to monitor cytotoxicity in HEK293 cells - 16 hour (AID 1224888). Note: nearly all actives have a fitted effect of over 35% in size. In a few lines: as §1
The nature of test [18]: qHTS assay to identify small molecule HDAC inhibitors - cell viability counter screen (AID 1259365). The essentials:
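Wild-type HCT-116 cells, 1,500/well, cultured overnight, then compound-treated 2 h at 37 C. Viability measured as ATP luminescence with CellTiter-Glo after 30 min at room temperature.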

In test [19] the target is Androgen receptor (Homo sapiens) (UniProt P10275). Put plainly: qHTS assay to identify small molecule antagonists of the androgen receptor (AR) signaling pathway using the MDA cell line in the presence of 0.5 nM R1881 (AID 1259243). Note: nearly all actives have a fitted effect of over 50% in size. Note: potency is the fitted concentration of half-maximal effect. The essentials: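 Stably transfected MDA-kb2 cells express luciferase from an MMTV promoter bearing both AR and GR response elements. Compounds plus 0.5 nM R1881 (final) were incubated 16 hr at 37C without CO2, then luminescence measured.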
% is set by controls: 0 for no effect and ±100 for the full control effect.

Sequence of Androgen receptor (Homo sapiens) (P10275 whole entry, looked up): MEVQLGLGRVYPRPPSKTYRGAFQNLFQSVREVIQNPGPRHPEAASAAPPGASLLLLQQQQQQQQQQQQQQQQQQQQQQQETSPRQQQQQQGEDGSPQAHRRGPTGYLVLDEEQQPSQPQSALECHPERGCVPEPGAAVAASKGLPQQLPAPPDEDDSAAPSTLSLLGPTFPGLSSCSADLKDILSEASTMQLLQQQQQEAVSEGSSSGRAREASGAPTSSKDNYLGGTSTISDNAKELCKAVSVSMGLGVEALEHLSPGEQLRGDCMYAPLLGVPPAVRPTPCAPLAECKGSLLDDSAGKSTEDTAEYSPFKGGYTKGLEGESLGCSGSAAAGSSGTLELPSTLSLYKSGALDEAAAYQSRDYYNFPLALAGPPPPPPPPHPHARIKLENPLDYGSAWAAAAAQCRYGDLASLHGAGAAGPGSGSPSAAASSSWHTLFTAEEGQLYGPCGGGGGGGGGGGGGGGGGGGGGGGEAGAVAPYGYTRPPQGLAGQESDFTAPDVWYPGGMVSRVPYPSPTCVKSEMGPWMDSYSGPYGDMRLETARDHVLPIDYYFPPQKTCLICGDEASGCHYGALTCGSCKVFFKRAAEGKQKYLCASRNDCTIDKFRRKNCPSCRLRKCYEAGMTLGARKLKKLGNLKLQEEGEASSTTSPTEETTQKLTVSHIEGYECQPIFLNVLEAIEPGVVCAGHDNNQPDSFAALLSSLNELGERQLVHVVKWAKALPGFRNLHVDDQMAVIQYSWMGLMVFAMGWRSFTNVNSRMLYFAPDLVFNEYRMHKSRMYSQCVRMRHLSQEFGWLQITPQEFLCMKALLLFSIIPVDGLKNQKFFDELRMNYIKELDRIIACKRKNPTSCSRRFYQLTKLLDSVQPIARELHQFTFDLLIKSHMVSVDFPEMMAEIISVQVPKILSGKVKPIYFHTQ
Sequence of Estrogen receptor (Homo sapiens) (P03372 whole entry, looked up): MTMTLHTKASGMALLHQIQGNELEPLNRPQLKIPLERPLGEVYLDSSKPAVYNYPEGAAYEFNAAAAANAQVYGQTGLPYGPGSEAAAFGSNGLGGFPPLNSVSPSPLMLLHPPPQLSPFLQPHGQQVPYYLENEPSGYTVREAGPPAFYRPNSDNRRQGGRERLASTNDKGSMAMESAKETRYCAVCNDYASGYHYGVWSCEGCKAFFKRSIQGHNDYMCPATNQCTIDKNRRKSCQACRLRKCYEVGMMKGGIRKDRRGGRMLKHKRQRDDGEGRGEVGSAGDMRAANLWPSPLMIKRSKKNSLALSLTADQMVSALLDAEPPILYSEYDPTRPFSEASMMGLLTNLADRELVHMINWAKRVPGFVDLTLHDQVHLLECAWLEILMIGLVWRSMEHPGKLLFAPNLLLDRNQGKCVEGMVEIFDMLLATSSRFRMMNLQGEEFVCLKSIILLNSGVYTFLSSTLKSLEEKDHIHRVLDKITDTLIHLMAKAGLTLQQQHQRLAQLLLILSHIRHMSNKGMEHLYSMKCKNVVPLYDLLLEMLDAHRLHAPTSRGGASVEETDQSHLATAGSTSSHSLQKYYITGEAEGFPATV

Take `CCC(C)Cl` (centres undefined): the Potency result in test [1], in test [2], in test [3], in test [4], in test [5] and in test [6] was “inactive” in each case. Besides, the Potency result in [7], in test [9], in [10], in [11], in test [12] and in test [13] was “inactive” in each case. Further, the Potency entry in test [14], in test [15] and in test [16] was “inactive” in each case. Besides, in test [8], the result was inactive.

As to `CCCCCCCCCCCCN=C(N)N`, the cytotoxicity increase in test [1] is 11.7% [at 2.72 µM]; in test [3], -4.96% [at 2.72 µM]; in test [4], 4.34% [at 2.72 µM]; in test [9] it was -0.515% [at 2.72 µM]. Also, in test [2], the cytotoxicity was -4.6% [at 2.72 µM]. Also, in [5], the activity change, negative = cytotoxic is -5.38% [at 2.72 µM]. Moreover, the activity change was 7.85% [at 2.72 µM, active compounds read high] in test [17] and 0.488% [at 3.27 µM, active compounds read high] in test [16]. Also, the activity change, negative = cytotoxicity is 5.28% [at 2.72 µM] in test [8] and 2.27% [at 3.27 µM] in test [10]. Also, the values for the viability change, negative = cytotoxic in [11], in [14] and in test [15] were -1.29% [at 3.26 µM], 23.3% [at 3.27 µM] and 1.35% [at 3.27 µM], respectively. Moreover, the activity change, negative = inhibition in test [13] is 5.66% [at 3.27 µM].

For `COc1cc(CC(C)N)c(OC)cc1Br` (centres undefined), the Potency result in test [1], in test [2], in test [4], in test [5], in test [6] and in test [7] was “inactive” in each case. For the same compound, the Potency entry in test [17], in [9], in [10], in test [11], in [13] and in [18] was “inactive” each time. Moreover, the Potency entry in test [14], in test [15] and in [16] was “inactive” in each case. Besides, the compound was classed as inactive in [8].

In the case of `CC(C)(C)N(NC(=O)c1ccc(Cl)cc1)C(=O)c1ccccc1`, the Potency entry in [1], in [2], in [3], in test [4], in test [5] and in test [7] was “inactive” in each case. For the same compound, the Potency entry in [9], in test [11], in [19], in [12], in test [13] and in [18] was “inactive” in each case. In addition, the Potency result in [16] is “inactive”. In test [8], the outcome was inactive. The Potency in test [14] is 2.71 µM (active); in test [15], 3.83 µM (active).

Consider `CN(C)N`, for which the Potency entry in [2], in test [5], in test [6], in test [7], in [9] and in test [10] was “inactive” in each case. For the same compound, the Potency entry in [11], in test [19], in test [13], in [18], in [14] and in test [15] was “inactive” each time. The Potency entry in [16] is “inactive”. The result in [8] was inactive.

Take `CCCN(CCOc1c(Cl)cc(Cl)cc1Cl)C(=O)n1ccnc1`: the Potency result in [1], in test [2], in test [4], in test [5], in test [17] and in test [9] was “inactive” throughout. Moreover, the Potency result in test [10], in test [11], in [13], in test [18], in test [14] and in test [15] was “inactive” in each case. For the same compound, the Potency entry in [16] was “inactive”. Also, the Potency was 22.3 µM (active) and 27.5 µM (active) in [6]; 44.6 µM (active) and 27.5 µM (active) in test [7].

Consider `COP(=O)(OC)OC(Br)C(Cl)(Cl)Br` (centres undefined), for which the Potency entry in test [1], in [2], in [3], in [4], in [5] and in test [7] was “inactive” in each case. Moreover, the Potency result in test [17], in test [9], in [10], in test [11], in test [12] and in [13] was “inactive” in each case. In addition, the Potency entry in [18], in test [14], in [15] and in test [16] was “inactive” each time. The compound was called inactive in [8]. For the same compound, in test [19], the Potency is 61.2 µM (active) and 61.1 µM (active).
